The nature of this test: cytotoxicity in LNCaP prostate cells – cell-based, cell event count, single point, cytotoxicity control for prostate differentiation activator project, confirmation (AID 1076).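 Also: counts scatter-gated live cells after medium removal discards detached dead cells.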 The following applies: LNCaP cell loss, flow cytometry event count, 4 d, stronger effect = lower value. (In general: In flow cytometry, cells or beads pass a laser one at a time.)

From PubChem BioAssay AID1076 (NMMLSC, 2008) come the findings set out here.

Calls of active or inactive are those of the source.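 The calls were made as follows: active = cell event count below 40, meaning activity score above 60 where score is 100 minus count; inactive = the rest.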

As for `O=C(NCCCN1CCN(c2cccc(Cl)c2)CC1)c1nc(-c2ccncc2)no1`, the cell event count is 166 (inactive) (at 100 µM) and 462 (event count, at 10 µM).
On the same counts, the results for `COc1cc(C(=O)NCc2nnc(SCC(=O)NCc3ccccc3)o2)cc(OC)c1OC` are 104 (inactive) and 134.
The like results for `Cc1oc(-c2ccc(Cl)cc2)nc1CN1CCCC(C(=O)NCc2cccnc2)C1` (stereo not drawn) were, in that order, 28 (inactive) and 67.
On the same counts, the results for `COc1ccc(Nc2nc(N3CCCC3)c3ccccc3n2)cc1` are 50 (inactive) and 180.
Turning to `CC(=O)c1cccc(NC2c3ccccc3C(=O)N2Cc2ccc3c(c2)OCO3)c1` (stereo not drawn), the cell event count runs as follows: (at 100 µM) 121 (inactive); (event count, at 10 µM) 281.
The like results for `Cc1ccccc1OCc1nc(-c2ccc(NC(=O)c3ccc4c(c3)OCO4)cc2)no1` were, in that order, 31 (inactive) and 154.
Consider `O=C(NCCCN1CCN(c2cccc(Cl)c2)CC1)c1cccc(N2CCCC2=O)c1`, for which the cell event count runs as follows: (at 100 µM) 222 (inactive); (event count, at 10 µM) 176.
On the same counts, the results for `COc1ccc(-c2coc3c(CN4CCCCC4)c(O)c(CN4CCCCC4)c(O)c3c2=O)cc1` are 7 (active) and 63.
Turning to `O=c1cc(N2CCc3ccccc3C2)[nH]c(=O)n1C1CCCCC1`, the cell event count runs as follows: (at 100 µM) 143 (inactive); (event count, at 10 µM) 76.5.
On the same counts, the results for `Cc1ccc2c(c1)NC(=O)C(CC(=O)NCCCN1CCN(c3cc(C)ccc3C)CC1)O2` (stereo not drawn) are 113 (inactive) and 152.
The like results for `Cc1ccccc1-c1nc(CN2CCC(C(=O)NCCCN3CC(C)CC(C)C3)CC2)c(C)o1` (stereo not drawn) were, in that order, 11 (inactive) and 102.
On to `COc1ccc2c(c1OC)C(=O)N(C(C)C(=O)O)C2=O` (stereo not drawn), for which the cell event count was 56 (inactive) (at 100 µM) and 53.5 (event count, at 10 µM).
`O=C(NCCCN1CCN(c2ccccc2F)CC1)C1CCC(=O)N1C1CCCC1` (stereo not drawn): the cell event count (at 100 µM) is 60 (inactive) and the cell event count (event count, at 10 µM) was 62.
On the same counts, the results for `Cc1cccc(-c2nsc(SCC(=O)Nc3nccs3)n2)c1` are 144 (inactive) and 169.
On the same counts, the results for `CCN(CC)CC(=O)Nc1ccc(-c2nc3cc(NC(=O)CN(CC)CC)ccc3o2)cc1` are 1 (inactive) and 140.
The like results for `COC(=O)Nc1sccc1C(=O)Nc1sccc1C(=O)OC` were, in that order, 144 (inactive) and 182.
For the compound `Cc1ccc2c(c1)NC(=O)C(CC(=O)NCCCN1CCN(c3cc(Cl)ccc3C)CC1)O2` (stereo not drawn), the cell event count is, setting by setting: (at 100 µM) 6 (active); (event count, at 10 µM) 66.
The like results for `COc1ccc(CCNC(=O)C2CCN(Cc3nc(-c4cccc(Cl)c4)oc3C)CC2)cc1OC` were, in that order, 85 (inactive) and 338.
On the same counts, the results for `Cc1cc(NC(=O)c2noc3c2CCc2ccccc2-3)n(-c2ccccc2)n1` are 146 (inactive) and 367.
The like results for `COc1ccc(N2CCN(CCCNC(=O)CCCn3c(=O)[nH]c4ccsc4c3=O)CC2)cc1` were, in that order, 13 (active) and 25.5.
Turning to `CCOC(=O)C1CCN(S(=O)(=O)c2ccc(-c3nc4ccccc4s3)s2)CC1`, the cell event count was 70 (inactive) (at 100 µM) and 136 (event count, at 10 µM).
On the same counts, the results for `CCc1ccc(-c2nc(CN3CCC(C(=O)N4CCN(c5ccccn5)CC4)CC3)c(C)o2)cc1` are 10 (inactive) and 212.
The like results for `Cc1cccc(-c2nc(CN3CCCC(C(=O)NC4CCCCC4)C3)c(C)o2)c1` (stereo not drawn) were, in that order, 28 (inactive) and 170.
The like results for `Cc1oc(-c2ccc(Cl)cc2)nc1CN1CCC(C(=O)NCCCN2CCCC2=O)CC1` were, in that order, 51 (inactive) and 115.
In the case of `Cc1cccc(-c2nc(CN3CCCC(C(=O)NC4CCCCCC4)C3)c(C)o2)c1` (stereo not drawn), the cell event count runs as follows: (at 100 µM) 17 (inactive); (event count, at 10 µM) 222.
On the same counts, the results for `CCOC(=O)N1CCN(CC(=O)Nc2cc(C)nn2-c2nc3ccccc3s2)CC1` are 259 (inactive) and 245.
The like results for `COc1ccc(C(CC(=O)O)NC(=O)Cc2ccccc2)cc1` (stereo not drawn) were, in that order, 186 (inactive) and 66.5.
The like results for `CCCOc1ccccc1C1CC(=O)Nc2cc3c(cc21)OCO3` (stereo not drawn) were, in that order, 6 (active) and 56.
With `CCC(CC)C(=O)Nc1cccc(C(=O)NCc2ccco2)c1`, the cell event count is 220 (inactive) (at 100 µM) and 155 (event count, at 10 µM).
The like results for `O=C(CN1CCC(n2nnc3cc(F)ccc32)CC1)Nc1ccc2c(c1)CCC2` were, in that order, 210 (inactive) and 466.
The like results for `Cc1oc(-c2cccc(Cl)c2)nc1CN1CCCC(C(=O)NCc2ccco2)C1` (stereo not drawn) were, in that order, 10 (inactive) and 146.
On the same counts, the results for `c1ccc(N2CCN(c3nnc(Cc4cccnc4)c4ccccc34)CC2)nc1` are 40 (inactive) and 434.
In the case of `CCN1CCN(CCNC(=O)C2CCN(Cc3nc(-c4ccc(Cl)cc4)oc3C)CC2)CC1`, the cell event count was 38 (inactive) (at 100 µM) and 378 (event count, at 10 µM).
On the same counts, the results for `O=c1cc(-c2ccccc2)[nH]c2ccccc12` are 9 (active) and 76.
On the same counts, the results for `Cc1ccc(Cl)cc1N1CCN(C(=O)c2cc3c(=O)n(C)c4ccccc4c3n2C)CC1` are 31 (active) and 10.5.
On the same counts, the results for `O=C(O)C1CCCCC1C(=O)Nc1cnn(Cc2ccccc2)c1` (stereo not drawn) are 42 (inactive) and 66.5.
`Oc1c(CN2CCCCC2)cc(COCc2ccccc2)c2cccnc12`: the cell event count is 35 (inactive) (at 100 µM) and 92 (event count, at 10 µM).
The like results for `Cc1ccccc1Cn1cnc2c(cnn2C(C)(C)C)c1=O` were, in that order, 13 (inactive) and 85.
On the same counts, the results for `O=C1c2ccccc2C(Nc2ccc3c(c2)OCO3)N1Cc1ccc2c(c1)OCO2` (stereo not drawn) are 178 (inactive) and 189.
As to `CN(CC(O)COc1ccc(OCC(O)CN(C)C2CCCCC2)cc1)C1CCCCC1` (stereo not drawn), the cell event count by setting is: (at 100 µM) 249 (inactive); (event count, at 10 µM) 118.
The like results for `O=C(CSc1c[nH]c2ccccc12)N1CCOCC1` were, in that order, 297 (inactive) and 149.
The like results for `O=c1cc(N2CCN(c3ccc(F)cc3)CC2)[nH]c(=O)n1C1CCCCC1` were, in that order, 173 (inactive) and 318.
On the same counts, the results for `CCCOc1ccc2nc(NC(=O)OC)[nH]c2c1` are 12 (inactive) and 102.
Take `CC1(C)CC(=O)c2cc(OCC(=O)NCCCN3CCN(c4ccc(F)cc4)CC3)ccc2O1`: the cell event count is 17 (inactive) (at 100 µM) and 112 (event count, at 10 µM).
Take `COc1ccc(-c2oc3ncn(CCN4CCOCC4)c(=N)c3c2-c2ccc(OC)cc2)cc1`: the cell event count (at 100 µM) was 26 (inactive) and the cell event count (event count, at 10 µM) was 237.
The like results for `Cc1oc(-c2ccc(Cl)cc2)nc1CN1CCCC(C(=O)N2CCN(C(=O)c3ccco3)CC2)C1` (stereo not drawn) were, in that order, 19 (inactive) and 120.
On the same counts, the results for `CCc1ccc(CNC(=O)CN2C(=O)COc3ccccc32)cc1` are 78 (inactive) and 118.
On the same counts, the results for `O=C(NCCCN1CCN(c2ccccc2F)CC1)C1CCCN(S(=O)(=O)c2cnc[nH]2)C1` (stereo not drawn) are 425 (inactive) and 166.
Consider `Cc1ccccc1CS(=O)(=O)CCC(=O)NCCCN1CCN(c2ccccc2F)CC1`, for which the cell event count reads like this: (at 100 µM) 108 (inactive); (event count, at 10 µM) 71.
The like results for `COC(=O)c1cc(-c2ccccc2)sc1NC(=O)c1cc(C)on1` were, in that order, 10 (active) and 42.5.
Regarding `Cc1ccc(-n2c(SCC(=O)Nc3nccs3)nc3c(c2=O)SCC3)cc1`, the cell event count by setting is: (at 100 µM) 83 (inactive); (event count, at 10 µM) 282.
The like results for `CC(C)(O)c1cn(-c2nonc2N)nn1` were, in that order, 249 (inactive) and 106.
On the same counts, the results for `O=C(c1ccccc1)c1ccc(N2CCNCC2)cc1` are 135 (inactive) and 168.
Consider `CCn1c(=O)cc(OCC(=O)O)c2ccccc21`, for which the cell event count was 22 (inactive) (at 100 µM) and 99.5 (event count, at 10 µM).
On the same counts, the results for `CC1CCCCN1CCNC(=O)c1cc2c(-c3ccccc3F)nn(C)c2s1` (stereo not drawn) are 255 (inactive) and 384.
The like results for `CN1CCN(c2cc3c(c4c2[nH]c2ccccc24)C(=O)CC(C)(C)C3)CC1` were, in that order, 31 (inactive) and 231.
The like results for `CN(C)c1ccc(CNC2CC(C)(C)NC(C)(C)C2)cc1` were, in that order, 130 (inactive) and 186.
For the compound `CCCNC(=O)C1CN(S(=O)(=O)c2ccccc2)CCN1S(=O)(=O)c1ccccc1` (stereo not drawn), the cell event count by setting is: (at 100 µM) 120 (inactive); (event count, at 10 µM) 67.
The like results for `COc1ccc(-n2c(C)nc3c(cnn3-c3ccc(Cl)cc3)c2=O)cc1` were, in that order, 45 (inactive) and 84.
The like results for `Cc1oc(-c2cccc(Cl)c2)nc1CN1CCC(C(=O)NCc2cccnc2)CC1` were, in that order, 38 (inactive) and 150.
The like results for `O=C(NCCCN1CCN(c2ccccc2F)CC1)C1CCC(=O)N1C1CCCCC1` (stereo not drawn) were, in that order, 388 (inactive) and 282.
Take `COc1ccc(Cl)cc1N1CCN(CCNC(=O)Nc2ccccc2C)CC1`: the cell event count (at 100 µM) was 6 (inactive) and the cell event count (event count, at 10 µM) turned out to be 506.
On the same counts, the results for `O=C(c1ccc(COCC(F)(F)F)o1)N1CCCCCC1` are 118 (inactive) and 104.
For the compound `CCOc1ccc2ccccc2c1C(=O)N1CCN(c2ccccc2)CC1`, the cell event count was 19 (inactive) (at 100 µM) and 79.5 (event count, at 10 µM).
For the compound `CC1(C)CC(=O)c2cc(OCC(=O)NCCCN3CCN(c4ccccc4F)CC3)ccc2O1`, the cell event count was 11 (inactive) (at 100 µM) and 141 (event count, at 10 µM).
The like results for `CCCS(=O)(=O)N1CCCC(C(=O)NCCCN2CCN(c3ccc(F)cc3)CC2)C1` (stereo not drawn) were, in that order, 49 (inactive) and 47.
On the same counts, the results for `OCc1nc2ccccc2n1CCCOc1ccccc1` are 178 (inactive) and 156.
The like results for `CN1CCN(CCCNC(=O)c2cc3c(-c4ccc(Cl)cc4)nn(C)c3s2)CC1` were, in that order, 7 (inactive) and 146.
As for `Cc1ccc2[nH]c(=O)c3cc(C(=O)N(C)Cc4ccco4)sc3c2c1`, the cell event count was 72 (inactive) (at 100 µM) and 456 (event count, at 10 µM).
